The source of these data is the supplement of paper PMC7411054.

Where a name gives a salt, the structure may show the parent alone.

One test has as its system WPMY1-TP53BP1-CLTA. The experiment in a line: phenotypically active (imaging signature differs from DMSO and reproducible) at any of 0.3-9 uM (binary (1 = active, 0 = inactive)); higher = active. The conditions noted are these: treatment time: 24 h. The gist of the method:
(§1)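 Fifteen reporter lines derived from A549, HepG2 and WPMY1 cells by gene editing, carrying BFP for segmentation plus GFP and RFP/FusionRed markers, were exposed to 0.3, 1, 3 or 9 µM for 24 h in four wells each and imaged live. Live-cell features from each well were normalised to solvent control wells. A well set counted as deviating when ≥3 of 4 wells lay beyond the 95th percentile of control Euclidean distances, and as reproducible when the median replicate Pearson correlation exceeded the 95th percentile of non-replicates. Phenotypic activity was assigned only when both criteria were met.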
Turning to `O=C(CCCCCCC(=O)Nc1ccc([C@H]2O[C@@H](CSc3nc(-c4ccccc4)c(-c4ccccc4)o3)C[C@@H](c3ccc(CO)cc3)O2)cc1)NO` [Tubacin], the phenotypically active was 1 (active).

As to `CC1CNCCN1S(=O)(=O)c1cccc2cnccc12` (stereo not drawn) [H-7 dihydrochloride], the phenotypically active was 0 (inactive).

`COc1cc(OC)c2c(=O)[nH]c(-c3cc(C)c(OCCO)c(C)c3)nc2c1` [apabetalone]: the phenotypically active is 1 (active).

As for `CC1(CN2CCC(n3c(=O)[nH]c4ccccc43)CC2)OCc2ccccc2-n2cccc21` (stereo not drawn), the phenotypically active was 0 (inactive).

Regarding `N#Cc1ccc2ncnc(NCCc3ccccc3)c2c1` [Senexin A], the phenotypically active is 0 (inactive).

Turning to `Nc1ccc(N=Nc2ccccc2)c(N)n1` [phenazopyridine], the phenotypically active was 0 (inactive).

For `O=C(CCCCCCC(=O)NO)NO`, the phenotypically active was 0 (inactive).

As to `CC(C)(C)c1ccc(C(O)CCCN2CCC(C(O)(c3ccccc3)c3ccccc3)CC2)cc1` (stereo not drawn) [terfenadine], the phenotypically active is 0 (inactive).

As to `COc1ccccc1C(=O)Nc1cc2c(cc1N1CCCC1)n(C)c(=O)n2C`, the phenotypically active is 0 (inactive).

As for `CCC(=O)N1CCOc2c(cc(-c3ccc(OC)c(OC)c3)cc2OC[C@H]2CCCN(C)C2)C1`, the phenotypically active was 0 (inactive).

With `CCc1nc(-c2cccc(C)c2)c(-c2ccnc(NC(=O)c3ccccc3)c2)s1`, the phenotypically active is 0 (inactive).

For `Cc1ccc(S(=O)(=O)n2c(N)nc3ccccc32)cc1`, the phenotypically active is 0 (inactive).

`Cc1ccc(NC(=O)c2cccc(C(C)(C)C#N)c2)cc1Nc1ccc2ncn(C)c(=O)c2c1`: the phenotypically active was 1 (active).

As for `Cn1cc(-c2cnc3ccc4ccc(CS(=O)(=O)NCc5ccccn5)cc4c(=O)c3c2)cn1`, the phenotypically active was 0 (inactive).

`O=C1c2c(O)cccc2Cc2cccc(O)c21` [anthralin]: the phenotypically active was 0 (inactive).

Regarding `COc1cc2c(cc1OC)-c1c/c(=N/c3c(C)cc(C)cc3C)n(C)c(=O)n1CC2` [Trequinsin hydrochloride], the phenotypically active is 1 (active).

Consider `O=C(Nc1ccncc1)c1cc([N+](=O)[O-])ccc1Cl`, for which the phenotypically active was 0 (inactive).

Regarding `Nc1ncnc2c1c(-c1ccc(Oc3ccccc3)cc1)nn2C1CCCC1`, the phenotypically active was 1 (active).

Consider `O=C(Nc1ccc(CN2CCOCC2)cc1)c1ccc(-c2cccc(Cl)c2)o1`, for which the phenotypically active was 0 (inactive).

With `O=C(/C=C/c1ccc2ccccc2n1)c1ccncc1`, the phenotypically active was 1 (active).

`CNCC[C@H](Oc1cccc2ccccc12)c1cccs1` [duloxetine]: the phenotypically active was 0 (inactive).

`CNC(=O)c1cc(Oc2ccc(NC(=O)Nc3ccc(Cl)c(C(F)(F)F)c3)c(F)c2)ccn1` [regorafenib]: the phenotypically active was 1 (active).

With `NC(=O)[C@@H](CCC(F)(F)F)N(Cc1ccc(-c2ncon2)cc1F)S(=O)(=O)c1ccc(Cl)cc1` [avagacestat], the phenotypically active is 0 (inactive).

Regarding `CCC(C)(C)C(=O)O[C@H]1C[C@@H](C)C=C2C=C[C@H](C)[C@H](CC[C@@H]3C[C@@H](O)CC(=O)O3)[C@H]21` [Simvastatin], the phenotypically active was 1 (active).

With `Nc1cc(N)c(N)cc1N` [FAK Inhibitor 14], the phenotypically active was 1 (active).

`Cc1ccc(S(=O)(=O)c2ccc([N+](=O)[O-])o2)cc1`: the phenotypically active is 1 (active).

In the case of `Fc1ccccc1Nc1nc2nonc2nc1Nc1ccccc1F`, the phenotypically active was 0 (inactive).

For the compound `Cc1ccc(O)c([C@H](CCN(C(C)C)C(C)C)c2ccccc2)c1` [Tolterodine L-tartrate], the phenotypically active was 0 (inactive).

As for `O=c1cc(-c2ccccc2)oc2cc(O)cc(O)c12` [Chrysin], the phenotypically active is 1 (active).

As to `COc1cc2nccc(Oc3ccc(NC(=O)C4(C(=O)Nc5ccc(F)cc5)CC4)cc3)c2cc1OC`, the phenotypically active is 0 (inactive).

In the case of `CC(C)c1nc(CN(C)C(=O)N[C@H](C(=O)N[C@@H](Cc2ccccc2)C[C@H](O)[C@H](Cc2ccccc2)NC(=O)OCc2cncs2)C(C)C)cs1` [ritonavir], the phenotypically active was 0 (inactive).

Regarding `CC[C@H](CO)Nc1nc(Nc2cccc(-c3ccccn3)c2)c2ncn(C(C)C)c2n1` [(R)-DRF053 dihydrochloride], the phenotypically active was 0 (inactive).

For the compound `CN1c2ccc([N+](=O)[O-])cc2N=C(c2ccc(C(=O)O)cc2)c2cc3c(cc21)C(C)(C)CCC3(C)C`, the phenotypically active is 0 (inactive).

With `COc1ccc(CCc2nc3cc(-c4c(C)noc4C)ccc3n2C[C@H](C)N2CCOCC2)cc1Cl`, the phenotypically active is 0 (inactive).

On to `CCOC(=O)c1c2c3c(cccc3[nH]c1=O)C(=O)c1ccccc1-2`, for which the phenotypically active is 0 (inactive).

`CCN1/C(=C/C(C)=O)Sc2ccc(O)cc21`: the phenotypically active was 1 (active).

Take `CC(C)(C)n1nc(-c2ccc(Cl)cc2)c2c(N)ncnc21`: the phenotypically active was 0 (inactive).

In the case of `O=S(=O)(c1cccc2cnccc12)N1CCNCC1`, the phenotypically active is 1 (active).

`CC(C)c1c(C(=O)Nc2ccccc2)c(-c2ccccc2)c(-c2ccc(F)cc2)n1CC[C@@H](O)C[C@@H](O)CC(=O)O` [atorvastatin]: the phenotypically active was 1 (active).

For a further test, the system named is WPMY1-TUBA1B-RELA. The test is described as above. The conditions noted are these: treatment time: 24 h. The gist of the method: as §1
On to `O=C(CCCCCCC(=O)Nc1ccc([C@H]2O[C@@H](CSc3nc(-c4ccccc4)c(-c4ccccc4)o3)C[C@@H](c3ccc(CO)cc3)O2)cc1)NO` [Tubacin], for which the phenotypically active is 1 (active).

For the compound `CC1CNCCN1S(=O)(=O)c1cccc2cnccc12` (stereo not drawn) [H-7 dihydrochloride], the phenotypically active was 1 (active).

Take `COc1cc(OC)c2c(=O)[nH]c(-c3cc(C)c(OCCO)c(C)c3)nc2c1` [apabetalone]: the phenotypically active is 1 (active).

On to `CC1(CN2CCC(n3c(=O)[nH]c4ccccc43)CC2)OCc2ccccc2-n2cccc21` (stereo not drawn), for which the phenotypically active is 0 (inactive).

For `N#Cc1ccc2ncnc(NCCc3ccccc3)c2c1` [Senexin A], the phenotypically active is 1 (active).

In the case of `Nc1ccc(N=Nc2ccccc2)c(N)n1` [phenazopyridine], the phenotypically active is 0 (inactive).

On to `O=C(CCCCCCC(=O)NO)NO`, for which the phenotypically active was 0 (inactive).

Regarding `CC(C)(C)c1ccc(C(O)CCCN2CCC(C(O)(c3ccccc3)c3ccccc3)CC2)cc1` (stereo not drawn) [terfenadine], the phenotypically active is 1 (active).

Regarding `COc1ccccc1C(=O)Nc1cc2c(cc1N1CCCC1)n(C)c(=O)n2C`, the phenotypically active was 0 (inactive).

Turning to `CCC(=O)N1CCOc2c(cc(-c3ccc(OC)c(OC)c3)cc2OC[C@H]2CCCN(C)C2)C1`, the phenotypically active was 0 (inactive).

Take `CCc1nc(-c2cccc(C)c2)c(-c2ccnc(NC(=O)c3ccccc3)c2)s1`: the phenotypically active is 1 (active).

Turning to `Cc1ccc(S(=O)(=O)n2c(N)nc3ccccc32)cc1`, the phenotypically active was 0 (inactive).

In the case of `Cc1ccc(NC(=O)c2cccc(C(C)(C)C#N)c2)cc1Nc1ccc2ncn(C)c(=O)c2c1`, the phenotypically active was 0 (inactive).

For `Cn1cc(-c2cnc3ccc4ccc(CS(=O)(=O)NCc5ccccn5)cc4c(=O)c3c2)cn1`, the phenotypically active was 0 (inactive).

On to `O=C1c2c(O)cccc2Cc2cccc(O)c21` [anthralin], for which the phenotypically active is 1 (active).

Take `COc1cc2c(cc1OC)-c1c/c(=N/c3c(C)cc(C)cc3C)n(C)c(=O)n1CC2` [Trequinsin hydrochloride]: the phenotypically active was 1 (active).

For `O=C(Nc1ccncc1)c1cc([N+](=O)[O-])ccc1Cl`, the phenotypically active was 1 (active).

As to `Nc1ncnc2c1c(-c1ccc(Oc3ccccc3)cc1)nn2C1CCCC1`, the phenotypically active was 0 (inactive).

For `O=C(Nc1ccc(CN2CCOCC2)cc1)c1ccc(-c2cccc(Cl)c2)o1`, the phenotypically active was 0 (inactive).

Regarding `O=C(/C=C/c1ccc2ccccc2n1)c1ccncc1`, the phenotypically active was 1 (active).

Regarding `CNCC[C@H](Oc1cccc2ccccc12)c1cccs1` [duloxetine], the phenotypically active is 0 (inactive).

In the case of `CNC(=O)c1cc(Oc2ccc(NC(=O)Nc3ccc(Cl)c(C(F)(F)F)c3)c(F)c2)ccn1` [regorafenib], the phenotypically active was 0 (inactive).

On to `NC(=O)[C@@H](CCC(F)(F)F)N(Cc1ccc(-c2ncon2)cc1F)S(=O)(=O)c1ccc(Cl)cc1` [avagacestat], for which the phenotypically active was 0 (inactive).

`CCC(C)(C)C(=O)O[C@H]1C[C@@H](C)C=C2C=C[C@H](C)[C@H](CC[C@@H]3C[C@@H](O)CC(=O)O3)[C@H]21` [Simvastatin]: the phenotypically active is 1 (active).

For `Nc1cc(N)c(N)cc1N` [FAK Inhibitor 14], the phenotypically active was 1 (active).

As for `Cc1ccc(S(=O)(=O)c2ccc([N+](=O)[O-])o2)cc1`, the phenotypically active is 1 (active).

As to `Fc1ccccc1Nc1nc2nonc2nc1Nc1ccccc1F`, the phenotypically active is 0 (inactive).

As for `Cc1ccc(O)c([C@H](CCN(C(C)C)C(C)C)c2ccccc2)c1` [Tolterodine L-tartrate], the phenotypically active was 0 (inactive).

Consider `O=c1cc(-c2ccccc2)oc2cc(O)cc(O)c12` [Chrysin], for which the phenotypically active was 0 (inactive).

On to `COc1cc2nccc(Oc3ccc(NC(=O)C4(C(=O)Nc5ccc(F)cc5)CC4)cc3)c2cc1OC`, for which the phenotypically active is 0 (inactive).

Regarding `CC(C)c1nc(CN(C)C(=O)N[C@H](C(=O)N[C@@H](Cc2ccccc2)C[C@H](O)[C@H](Cc2ccccc2)NC(=O)OCc2cncs2)C(C)C)cs1` [ritonavir], the phenotypically active was 0 (inactive).

For the compound `CC[C@H](CO)Nc1nc(Nc2cccc(-c3ccccn3)c2)c2ncn(C(C)C)c2n1` [(R)-DRF053 dihydrochloride], the phenotypically active was 1 (active).

Consider `CN1c2ccc([N+](=O)[O-])cc2N=C(c2ccc(C(=O)O)cc2)c2cc3c(cc21)C(C)(C)CCC3(C)C`, for which the phenotypically active was 0 (inactive).

As to `COc1ccc(CCc2nc3cc(-c4c(C)noc4C)ccc3n2C[C@H](C)N2CCOCC2)cc1Cl`, the phenotypically active was 1 (active).

Consider `CCOC(=O)c1c2c3c(cccc3[nH]c1=O)C(=O)c1ccccc1-2`, for which the phenotypically active was 0 (inactive).

In the case of `CCN1/C(=C/C(C)=O)Sc2ccc(O)cc21`, the phenotypically active is 0 (inactive).

Turning to `CC(C)(C)n1nc(-c2ccc(Cl)cc2)c2c(N)ncnc21`, the phenotypically active was 0 (inactive).

Consider `O=S(=O)(c1cccc2cnccc12)N1CCNCC1`, for which the phenotypically active is 1 (active).

On to `CC(C)c1c(C(=O)Nc2ccccc2)c(-c2ccccc2)c(-c2ccc(F)cc2)n1CC[C@@H](O)C[C@@H](O)CC(=O)O` [atorvastatin], for which the phenotypically active was 1 (active).
